The campaign covered roughly 340,000 compounds. About 1,000 (0.29%) were called active. Not all results are given here. Entries with a potency or affinity are not part of this list. Values without a mark were called inactive. Rule as the data show it: inconclusive = inhibition above about 27% without an active follow-up result; inactive = below that.
Assay: H1N1 influenza NS1A inhibitors, functional cell based assay (AID 504329)
Conditions: percent inhibition, at 12.5 µM, active compounds read high

SMILES | inhibition [%]
C=CCn1c(SCC(=O)NCc2ccc3c(c2)OCO3)nnc1C1COc2ccccc2O1 (stereo not drawn) | -2.53
CCC(C)[C@H](NC(=O)N1CCn2c1nc1ccccc12)C(=O)NCCc1ccccc1 (stereo partly drawn) | 4.3
COc1cccc(-c2ccc(NC(=O)C3CCCN(CCCn4nc(C)cc4C)C3)cc2)c1 (stereo not drawn) | 3.69
N#Cc1c(C(F)(F)F)cc(-c2ccccc2)n(N)c1=O | -8.39
O=C(Nc1ccon1)c1ccc(Cl)c(S(=O)(=O)N2CCCCC2)c1 | -6.8
S=c1[nH]nc(C2CCCCC2)n1/N=C/c1ccccn1 | -8.07
CCc1n[nH]c(=S)n1/N=C/c1ccccn1 | -4.28
Cc1ccc(CNC(=O)CSc2ccc(-c3ccccn3)nn2)cc1 | 14.6
O=C(CSc1ccc(-c2ccccn2)nn1)NCc1ccccc1 | 1.11
COc1cccc(CNC(=O)CSc2ccc(-c3ccco3)nn2)c1 | -0.85
COc1cccc(CNC(=O)CSc2ccc(-c3cccs3)nn2)c1 | 5.92
O=C(O)C1CCCCC1C(=O)Nc1ccc(S(=O)(=O)N2CCCCC2)cc1 (stereo not drawn) | 4.7
CCCC(C)C1(CC)C(=O)NC(=O)N=C1N (stereo not drawn) | -9.22
O=C(NCc1cccnc1)c1ccccc1NS(=O)(=O)c1ccccc1 | -3.37
CCOC(=O)C1CCCN(c2c(N3CCN(c4ccccn4)CC3)c(=O)c2=O)C1 (stereo not drawn) | 6.61
CCCCCOc1ccc(C(=O)NCCC(=O)NCCCC(=O)OCC)cc1 | -5.18
CC1(C)CC(=O)C2=C(C1)Nc1ccccc1NC2c1ccc(F)c(F)c1 (stereo not drawn) | -6.87
Cc1[nH][nH]c(=O)c1C(c1c(C)[nH][nH]c1=O)c1cn(Cc2ccc(Cl)c(Cl)c2)c2ccccc12 | 17.4
O=C(O)Cc1cn(Cc2ccc(F)cc2)c2ccccc12 | 5.18
CCN(CC)c1ccc(CNc2nc3ccccc3n2CCN2CCOCC2)cc1 | 5.53
COc1ccc(CNc2nc3ccccc3n2CCN2CCCCC2)cc1 | 8.37
CC(C)C[C@@H](CNCC(=O)[C@H](CC(C)C)NC(=O)c1[nH]cnc1C(=O)N[C@H](CN)CC(C)C)NC(=O)c1nc[nH]c1C(=O)N[C@@H](Cc1ccccc1)C(=O)O | -21.2
COC(=O)c1scc(C)c1NC(=O)c1ccccc1F | -2.27
COc1cccc(OC)c1C(=O)Nc1nnc(-c2ccc(F)cc2)s1 | -7.27

SMILES | inhibition [%]
CCN(CC)c1ccc2nc3ccccc3[n+](CC)c2c1 | 25.1
CCN(CC)c1ccc(/C=N/N(c2ccccc2)c2ccccc2)c(O)c1 | -0.39
N#Cc1nc(COc2cccc(Cl)c2)oc1N1CCN(c2ccccc2)CC1 | -10.8
O=C1C(c2c(O)[nH]c3ccccc23)=Nc2ccccc21 | 4.56
CC(=O)Nc1c(O)c2ccccc2[nH]c1=O | -0.37
COc1ccc(CCNC(=O)c2ccc(CS(=O)(=O)Cc3cccc(C)c3)o2)cc1OC | 1.57
O=C(CN1C(=O)c2ccccc2C1=O)Nc1cccc(Cl)c1 | -5.21
Nc1ccc2cn[nH]c2c1 | 0.77
Nc1ccc2nc(-c3cccc(-c4nc5ccc(N)cc5[nH]4)n3)[nH]c2c1 | 16.6
O=C(OCCn1c(=S)sc2ccccc21)c1ccccc1 | -0.85
O=C(c1ccccc1)c1ccc(C(=O)N2CCOCC2)cc1 | 2.77
O=C(CSc1nnc(-c2cccnc2)o1)Nc1ccccn1 | 19
CC(=O)Nc1ccc(NC(=O)CSc2nnc(-c3cccnc3)o2)cc1 | -1.5
CCOC(=O)C1CCCN(c2c(NCCc3ccc(S(N)(=O)=O)cc3)c(=O)c2=O)C1 (stereo not drawn) | -1.2
Cc1ccc2c(CN(C)Cc3ccc(OC(F)F)cc3)cc(=O)oc2c1C | -13.7
CN(Cc1nccs1)C(=O)C1CCC(=O)N(Cc2ccccc2F)C1 (stereo not drawn) | -7.1
COc1cccc(/C=C2\SC(=S)N(CCC(=O)N3CCCCC3)C2=O)c1 | -7.67
COc1cccc(/C=C2\SC(=S)N(CCCC(=O)N3CCCCC3)C2=O)c1 | 13.4
S=c1[nH]cnc2scc(-c3ccccc3)c12 | 2.25
S=c1[nH]c(-c2ccccc2)cs1 | -8.02
CCn1cc(C(=O)NCc2ccc(OC)cc2)c(=O)c2ccc(C)nc21 | -3.98
O=C(NCCc1ccccc1)C(=O)NCC1CCCN1S(=O)(=O)c1ccccc1 (stereo not drawn) | -2.99
CCN(CC)c1ccc(/C=C2\CCC(/C=C(\C#N)C(=O)Nc3ccccc3F)=C2N2CCOCC2)cc1 | -0.77
N#C/C(=C\C1=C(N2CCOCC2)C(=C\c2ccc(Cl)cc2)/CC1)C(=O)Nc1ccccc1F | 8.68

SMILES | inhibition [%]
CCN(CC)c1ccc(/C=C2\CCC(/C=C(/C#N)C(=O)Nc3ccccc3F)=C2N2CCOCC2)cc1 | -9.82
N#C/C(=C/C1=C(N2CCOCC2)C(=C/c2ccc(Cl)cc2)/CC1)C(=O)Nc1ccccc1F | -12.3
CCOc1cccc(C2C(C(=O)c3ccc(C)o3)=C(O)C(=O)N2c2nnc(C)s2)c1 (stereo not drawn) | 3.08
CC1(c2ccccc2)NC(=O)N(NC(=O)COC(=O)c2cc(Br)ccc2O)C1=O (stereo not drawn) | -5.16
O=C(NCCN1CCCCC1)c1ccc(Cl)nc1Cl | -3.64
Cc1ccc(S(=O)(=O)Nc2cccc3ncccc23)cc1 | -4.33
Cc1ccc(S(=O)(=O)Nc2cccc3cccnc23)cc1 | -11
Cc1ccc(S(=O)(=O)Nc2cc(Cl)c(O)cc2C)cc1 | 6.58
Cc1ccc(S(=O)(=O)Nc2ccc(O)c3cccnc23)cc1 | -4.48
Cc1nn(-c2ccccc2)c(C)c1/C=C/C(=O)OCC(=O)Nc1ncc(Cl)cc1Cl | -0.68
CCc1ccc2[nH]c(C)c(CN3CCCCCC3)c(=O)c2c1 | 6.48
Cc1ccc(NC(=O)CSc2nnc(-c3ccco3)o2)cc1 | 5.76
Cc1cc(NC(=O)CSc2nnc(-c3ccccc3)o2)no1 | 14
Nc1ccc(-c2ccccc2)cc1 | -0.13
O=C(O)c1ccc(N(c2ccccc2)c2ccccc2)cc1 | -2.79
Cc1ccc(C(=O)Nc2ccc(N3CCN(C(=O)c4ccco4)CC3)cc2)cc1 | -1.89
S=C1NC2(CCCCC2)N=C1c1ccccc1 | -4.42
S=C1NC2(CCCCCC2)N=C1c1ccccc1 | 6.12
CC(=O)Nc1nonc1-c1nc2ccccc2n1CC1CC1 | 6.72
O=C(CSc1nnc(SCc2ccc(Cl)cc2)s1)N/N=C/c1ccc(C(=O)O)cc1 | -0.08
CC1CCN(S(=O)(=O)c2ccc3c(c2)N(CC(=O)N(C)Cc2ccco2)C(=O)CO3)CC1 | 3.45
CCOc1cccc(-c2nn(-c3ccccc3)cc2/C=C(/C#N)C(=O)NCCCn2ccnc2)c1 | 6.31
O=C(NCCCn1ccnc1)c1cn(-c2ccccc2)nc1-c1ccc(F)cc1 | 6.07
N#C/C(=C/c1cn(-c2ccccc2)nc1-c1cccc(OCc2ccccc2)c1)C(=O)NCCCn1ccnc1 | -3.98

SMILES | inhibition [%]
CCCOc1cccc(-c2nn(-c3ccccc3)cc2/C=C(\C#N)C(=O)NCCCn2ccnc2)c1 | 1.02
CC(C)C(=O)Nc1cccc(C(=O)Nc2cc([N+](=O)[O-])ccc2F)c1 | -8.76
COc1ccc(C(=O)O/N=C(\N)c2ccc(Cl)cc2)cc1 | 2.64
CN1CCCN(C(=O)CNC(=O)c2ccccc2F)CC1 | -1.28
Cc1c(C(C)(C)C)sc(=NC(=O)c2ccccc2O)n1C | -24.8
Nc1[nH]c(N=NC(=O)c2ccc(Cl)cc2)c2ccccc12 | 10.9
CC(=O)N=Nc1[nH]c(N)c2ccccc12 | -6.73
Nc1[nH]c(N=NC(=O)c2ccccc2)c2ccccc12 | 19
Nc1[nH]c(N=NC(=O)c2ccc(F)cc2)c2ccccc12 | 12.2
Cc1ccc(N2CC(C(=O)Nc3nc4ccc(S(C)(=O)=O)cc4s3)CC2=O)cc1 (stereo not drawn) | -4
COc1cc(C(=O)NCc2ccccc2)ccc1OC(F)F | 2.29
O=C1C=C(Nc2ccc(O)cc2)C(=O)c2ccccc21 | 24.1
O=S(=O)(/N=C(/Nc1ccccc1)c1ccccc1)c1cccs1 | -0.58
Cc1ccc(NC2=CC(=O)C(=O)c3ccccc32)c(C)c1 | -11
Cc1ccc(NC2=C/C(=N/S(=O)(=O)c3cccs3)c3ccccc3C2=O)cc1 | 2.95
Cc1ccc(NC2=C/C(=N/S(=O)(=O)c3cccs3)c3ccccc3C2=O)cc1C | -0.69
O=C1C=C(Nc2ccccc2)c2ccccc2C1=O | -0.21
Cc1ccc(S(=O)(=O)/N=C2\C=C(NS(=O)(=O)c3ccccc3)C(=O)c3ccccc32)c(C)c1 | 10.6
Cc1cccc(NC2=C/C(=N/S(=O)(=O)c3cccs3)c3ccccc3C2=O)c1 | 22.8
O=C(C1CC(=O)N(c2ccc(F)cc2)C1)N1CCC(c2nc3ccccc3[nH]2)CC1 (stereo not drawn) | -1.46
COc1ccc(-c2cc(C(=O)Nc3ccc(F)cc3F)no2)cc1 | -13.1

From PubChem BioAssay AID504329 (Southern Research Specialized Biocontainment Screening …, 2011)
